Assay results reported in PubChem BioAssay (NCI).
Several values for one entry are separate records, joined by “and”; a condition that tells them apart may be missing. Equal entries are not always repeated. About 83,000 compounds went through this panel and 20% of them were active in at least one assay; those are over-represented in the sample as a whole.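 48-hour exposure, single concentration, 96-well plates; percent growth endpoint where 0 means no net growth. Active: below 10.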 Activity calls are given as the source filed them.

What was measured:
Test in all cases: NCI-60 one-dose screen, 48 h (100 = growth as untreated, 0 = no growth, -100 = all killed)
NCI-H23 lung = test system: NCI-H23 lung
NCI-H226 lung = test system: NCI-H226 lung
NCI-H322M lung = test system: NCI-H322M lung
HOP-62 NSCLC = test system: HOP-62 NSCLC
NCI-H460 lung = test system: NCI-H460 lung
HOP-92 NSCLC = test system: HOP-92 NSCLC
NCI-H522 lung = test system: NCI-H522 lung
A549/ATCC NSCLC = test system: A549/ATCC NSCLC
786-0 renal = test system: 786-0 renal
COLO 205 colon = test system: COLO 205 colon
DU-145 prostate = test system: DU-145 prostate
K-562 leukemia = test system: K-562 leukemia
MALME-3M melanoma = test system: MALME-3M melanoma
MDA-MB-231 breast = test system: MDA-MB-231 breast
RXF 393 renal = conditions: 10 µM unless noted
SF-268 CNS = test system: SF-268 CNS
SF-295 CNS = test system: SF-295 CNS
SF-539 CNS = test system: SF-539 CNS
UACC-257 melanoma = test system: UACC-257 melanoma
M14 melanoma = conditions: 10 µM unless noted

Measured: growth

CCN(CC)CCCC(C)Nc1cnc(C(=O)Nc2cc(F)cc3cccnc23)cn1 (stereo not drawn)
51.9% (inactive) and -92.1% (active): SF-268 CNS; 10 µM unless noted
63.3% (inactive) and -82.2% (active): DU-145 prostate; 10 µM unless noted
21.9% (inactive) and -5.6% (active): M14 melanoma
59.4% (inactive) and -55% (active): MDA-MB-231 breast; 10 µM unless noted
33.8% (inactive) and -84.4% (active): RXF 393 renal
active: COLO 205 colon; 10 µM unless noted 3.11% and -50.9% | K-562 leukemia; 10 µM unless noted 3.95% and 4.95% | MALME-3M melanoma; 10 µM unless noted -8.34% and -76.1%
76.8% (inactive) and -12.4% (active): UACC-257 melanoma; 10 µM unless noted
68.4% (inactive) and -55.1% (active): 786-0 renal; 10 µM unless noted
inactive: NCI-H226 lung; 10 µM unless noted 85.1% and 49.5% | A549/ATCC NSCLC; 10 µM unless noted 58% and 18.9%
52.7% (inactive) and -59.4% (active): NCI-H522 lung; 10 µM unless noted
37.5% (inactive) and -76.6% (active): HOP-92 NSCLC; 10 µM unless noted
64.1% (inactive) and -14.1% (active): HOP-62 NSCLC; 10 µM unless noted
83.1% (inactive) and 8.22% (active): SF-539 CNS; 10 µM unless noted
63.8% (inactive) and 0.121% (active): NCI-H322M lung; 10 µM unless noted
71.2% (inactive) and 3.03% (active): SF-295 CNS; 10 µM unless noted
69.5% (inactive) and -75.9% (active): NCI-H460 lung; 10 µM unless noted
81.4% (inactive) and -25.1% (active): NCI-H23 lung; 10 µM unless noted

Clc1nc(Oc2ccccc2)nc(-c2cn(-c3ccccc3)c3ccccc23)n1
inactive: NCI-H23 lung; 10 µM unless noted 14.5% | NCI-H226 lung; 10 µM unless noted 80.2% | NCI-H322M lung; 10 µM unless noted 93.5% | HOP-62 NSCLC; 10 µM unless noted 101% | NCI-H460 lung; 10 µM unless noted 97.2% | NCI-H522 lung; 10 µM unless noted 111% | A549/ATCC NSCLC; 10 µM unless noted 102% | 786-0 renal; 10 µM unless noted 101% | COLO 205 colon; 10 µM unless noted 98.1% | DU-145 prostate; 10 µM unless noted 76.7% | K-562 leukemia; 10 µM unless noted 36.9% | MALME-3M melanoma; 10 µM unless noted 85.7% | MDA-MB-231 breast; 10 µM unless noted 40% | RXF 393 renal 42.9% | SF-268 CNS; 10 µM unless noted 28.3% | SF-295 CNS; 10 µM unless noted 86.2% | SF-539 CNS; 10 µM unless noted 91.1% | UACC-257 melanoma; 10 µM unless noted 93.6% | M14 melanoma 71.1%
active: HOP-92 NSCLC; 10 µM unless noted -40.8%

CC(C)CNC(=O)c1ccccc1C(=O)NC1(C(=O)NCC(C)C)CCCC1
inactive: NCI-H23 lung; 10 µM unless noted 100% and 108% | NCI-H226 lung; 10 µM unless noted 99% and 103% | NCI-H322M lung; 10 µM unless noted 112% and 106% | HOP-62 NSCLC; 10 µM unless noted 102% and 95.6% | NCI-H460 lung; 10 µM unless noted 108% and 113% | HOP-92 NSCLC; 10 µM unless noted 117% | NCI-H522 lung; 10 µM unless noted 95.9% | A549/ATCC NSCLC; 10 µM unless noted 95.7% and 107% | 786-0 renal; 10 µM unless noted 107% and 99% | COLO 205 colon; 10 µM unless noted 102% and 121% | DU-145 prostate; 10 µM unless noted 111% and 109% | K-562 leukemia; 10 µM unless noted 102% | MALME-3M melanoma; 10 µM unless noted 125% | MDA-MB-231 breast; 10 µM unless noted 109% and 105% | RXF 393 renal 113% and 130% | SF-268 CNS; 10 µM unless noted 104% | SF-295 CNS; 10 µM unless noted 111% and 105% | SF-539 CNS; 10 µM unless noted 100% | UACC-257 melanoma; 10 µM unless noted 102% and 106% | M14 melanoma 108% and 102%

CC(C)(C)c1cc(NC(=O)Cc2ccc(-c3cnc4cc(-c5cnn(CCN6CCOCC6)c5)ccc4n3)cc2)no1
active: HOP-92 NSCLC; 10 µM -3.35% | HOP-92 NSCLC; 30 µM -10.6% | COLO 205 colon; 10 µM 9.61% | K-562 leukemia; 10 µM 2.41% | K-562 leukemia; 30 µM -1.34% | MALME-3M melanoma; 10 µM -5.96% | MALME-3M melanoma; 30 µM -9.19% | MDA-MB-231 breast; 10 µM 9.54% | RXF 393 renal -20.5% | SF-539 CNS; 10 µM -5.64% | SF-539 CNS; 30 µM -9.45%
inactive: NCI-H23 lung; 10 µM 26.4% | NCI-H23 lung; 30 µM 27.3% | NCI-H226 lung; 10 µM 10% | NCI-H226 lung; 30 µM 13.7% | NCI-H322M lung; 10 µM 24.9% | NCI-H322M lung; 30 µM 26.1% | HOP-62 NSCLC; 10 µM 17.1% | HOP-62 NSCLC; 30 µM 34.4% | NCI-H460 lung; 10 µM 11% | NCI-H460 lung; 30 µM 13% | NCI-H522 lung; 10 µM 20% | NCI-H522 lung; 30 µM 27% | A549/ATCC NSCLC; 10 µM 24.3% | A549/ATCC NSCLC; 30 µM 20.8% | 786-0 renal; 10 µM 18% | 786-0 renal; 30 µM 21.7% | COLO 205 colon; 30 µM 20.5% | DU-145 prostate; 10 µM 23.7% | DU-145 prostate; 30 µM 19.8% | MDA-MB-231 breast; 30 µM 14.9% | SF-268 CNS; 10 µM 19.9% | SF-268 CNS; 30 µM 24.7% | SF-295 CNS; 10 µM 21.4% | SF-295 CNS; 30 µM 15.4% | UACC-257 melanoma; 10 µM 27.1% | UACC-257 melanoma; 30 µM 31% | M14 melanoma 15%
